Measurements taken from PubChem BioAssay.
Records with an inconclusive call do not appear. Calls of active or inactive are those of the source.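 Rule for the calls, unless noted: active = viability at or below 10% of carrier control in both of two separate runs; inconclusive = viability at or below 10% in only one of the two runs; inactive = the rest.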

What was measured:
[1] = Her2 expression decrease, cell viability multiplex – SKBR3 breast tumor cells, AlphaScreen, ATP viability, primary screen (AID 461;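 active = Her2 level under about 52% in both replicate screens, with viability over 70% of control, limit read from the data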;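 for Her2 level: lower value means less Her2 protein in the cells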;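 for viability: percent of carrier control wells set as 100% viability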); details: SKBR3 Her2 protein level, 18-24 h, measured here: SKBR3 viability, ATP luminescence, at 10 µM
[2] = molecular target: Receptor tyrosine-protein kinase erbB-2 (Homo sapiens) (UniProt P04626); assay: as above; details: 18-24 h, at 10 µM, stronger effect = lower value
[3] = reduced viability of SK-BR-3 breast cancer cells – cell-based, 24 h, human, pilot screen (AID 572); details: SK-BR-3 viability, CellTiter-Glo luminescence, at 10 µM, stronger effect = lower value;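 note: compound exposure lasted between 18 and 24 h rather than exactly 24 h; 100% = carrier-treated control wells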
[4] = HUVEC growth inhibition – cell-based, human, primary screen (AID 575;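 active = viability at or below 30% in both replicate assays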;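 note: 100% = median of untreated cell wells with 0.1% DMSO on each plate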); details: HUVEC proliferation, CellTiter-Glo luminescence, 72 h; at 10 µM; stronger effect = lower value
[5] = H69AR cell proliferation blockers – human, duplicate replicates, primary screen (AID 580;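 active = viability at or under a set limit in both replicates, limit being median viability minus 3 SD, cut at about 48% in these data, passing the limit was not always enough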;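 note: 100% = mean luminescence of untreated wells and 0% = no signal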); details: H69AR lung tumor cells viability, ATP luminescence, 72 h; at 10 µM; stronger effect = lower value
[6] = MRP1 drug-resistance reversers in H69AR cells – cell-based, doxorubicin co-treatment, pilot screen (AID 601;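 active = viability loss from added drug above about 55%, and viability with drug at most 40%, in both replicates, limit read from the data, passing the limit was not always enough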); details: CellTiter-Glo, 72 h, at 10 µM; for differential viability (reversal): stronger effect = higher value
[7] = doxorubicin toxicity protection in MRP-1 cells – H69AR cells, CellTiter-Glo, duplicate, MRP-1 activator project, pilot screen (AID 807;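 active = viability increase at or above a cutoff of the median across tested compounds plus 3 SD, cut at about 8.5% in these data, passing the limit was not always enough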;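 note: compound pretreatment 18-22 h then 72 h combined with doxorubicin; 0% = doxorubicin alone and 100% = vehicle without doxorubicin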); details: H69AR viability with doxorubicin, CellTiter-Glo luminescence; at 10 µM; stronger effect = higher value
[8] = viability of HCT116 without oncogenic beta-catenin – human colon tumor cells, pilot screen (AID 823;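 active = cell viability at or below a set limit in both duplicate runs, the limit being the all-compound median minus 4 SD, cut at about 23% in these data, passing the limit was not always enough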;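 note: 0% = wells killed by 20 µM Hyamine and 100% = untreated DMSO cell wells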); details: HCT116 beta-catenin knockout viability, CellTiter-Glo, 60 h; at 10 µM; stronger effect = lower value
[9] = viability of PTEN-null HCT116 cells – cell-based, HCT116 clonal line, CellTiter-Glo, pilot screen (AID 824;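 active = viability at or below 27.92% in each of two runs, the all-compound median minus 4 SD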;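 note: 0% = 20 µM Hyamine control and 100% = vehicle cell control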); details: HCT116 PTEN-deleted viability, 60 h, at 10 µM, stronger effect = lower value
[10] = RAM pathway blockade in budding yeast – dse1pr::URA3 reporter, 5-FOA selection, pilot screen (AID 869;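 active = inhibition over a set limit, the all-compound mean plus 3 SD, in both replicate runs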;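 note: 0% = DMSO wells with no growth and 100% = 10 µM 1-NA-PP1 with full growth; RAM network block rescues cells from 5-FOA so hits raise OD615 growth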); details: S. cerevisiae dse1pr::URA3 5-FOA growth, OD615, 2 d; at 10 µM; stronger effect = higher value; strain carries analog-sensitive mutant Cbk1 kinase
[11] = RAM signaling pathway blockade in yeast – S. cerevisiae, Pdr1DBD-CYC8 efflux-inhibited sensitized strain, primary screen (AID 1298;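 active = RAM network inhibition above 8.4% in each of two replicates, 3 SD over the compound average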;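 note: 0% = DMSO untreated cells without growth and 100% = 10 µM 1-NA-PP1 full growth; higher means more yeast growth rescued from 5-FOA killing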); details: S. cerevisiae cbk1-as DSE1-URA3 strain, 5-FOA growth OD615, 2 d; at 50 µM; stronger effect = higher value
[12] = S. cerevisiae growth inhibition in restrictive medium, OD615, pilot screen, restrictive growth control, yeast lifespan reduction project (AID 706;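 active = growth inhibition above a set limit, 3 SD over mean compound inhibition, in both replicates, cut at about 43% in these data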;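 note: modified DeaD lifespan yeast strain shifted to restrictive glucose medium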); details: OD615, 48 h, at 10 µM, stronger effect = higher value
[13] = H69AR cells + 2 uM doxorubicin, measured here: viability with 2 uM doxorubicin, stronger effect = lower value
[14] = H69AR cells, compound alone cytotoxicity

Receptor tyrosine-protein kinase erbB-2 (Homo sapiens), sequence (P04626 whole entry, looked up): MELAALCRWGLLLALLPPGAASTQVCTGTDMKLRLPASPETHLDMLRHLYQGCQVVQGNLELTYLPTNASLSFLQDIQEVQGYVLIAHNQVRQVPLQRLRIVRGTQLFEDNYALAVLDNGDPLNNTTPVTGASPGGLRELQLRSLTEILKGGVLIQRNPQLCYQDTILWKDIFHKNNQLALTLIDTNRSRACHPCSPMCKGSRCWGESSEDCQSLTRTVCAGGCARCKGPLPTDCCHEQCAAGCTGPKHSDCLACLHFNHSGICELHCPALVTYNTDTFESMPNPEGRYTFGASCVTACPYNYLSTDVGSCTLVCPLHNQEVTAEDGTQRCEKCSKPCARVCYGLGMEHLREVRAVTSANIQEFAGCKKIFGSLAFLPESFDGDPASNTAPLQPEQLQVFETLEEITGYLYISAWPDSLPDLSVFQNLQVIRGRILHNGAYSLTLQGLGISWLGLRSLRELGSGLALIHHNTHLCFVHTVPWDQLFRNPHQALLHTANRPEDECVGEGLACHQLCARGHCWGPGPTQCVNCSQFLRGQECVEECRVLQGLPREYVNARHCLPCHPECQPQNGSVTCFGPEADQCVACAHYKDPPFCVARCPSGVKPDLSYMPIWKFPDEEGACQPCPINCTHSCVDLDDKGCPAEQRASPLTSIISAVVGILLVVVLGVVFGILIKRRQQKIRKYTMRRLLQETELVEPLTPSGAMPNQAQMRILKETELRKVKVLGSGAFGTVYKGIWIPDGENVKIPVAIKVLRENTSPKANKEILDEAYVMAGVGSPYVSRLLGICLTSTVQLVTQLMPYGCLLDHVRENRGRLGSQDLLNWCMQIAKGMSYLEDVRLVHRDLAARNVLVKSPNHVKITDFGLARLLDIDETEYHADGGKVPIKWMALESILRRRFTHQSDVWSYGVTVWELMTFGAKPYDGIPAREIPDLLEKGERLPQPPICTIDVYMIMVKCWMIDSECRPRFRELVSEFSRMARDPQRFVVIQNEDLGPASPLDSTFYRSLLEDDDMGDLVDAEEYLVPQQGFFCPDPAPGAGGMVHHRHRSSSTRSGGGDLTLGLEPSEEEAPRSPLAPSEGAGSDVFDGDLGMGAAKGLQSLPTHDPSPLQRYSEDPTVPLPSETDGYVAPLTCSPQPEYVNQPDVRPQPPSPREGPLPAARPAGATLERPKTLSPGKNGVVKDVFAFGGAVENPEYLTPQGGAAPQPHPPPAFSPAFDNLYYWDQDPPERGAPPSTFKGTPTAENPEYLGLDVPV

| Compound | viability [1] [%] | Her2 level [2] | viability [3] | viability [4] | viability [5] | differential viability (reversal) ([6]; H69AR cells + 2 uM doxorubicin) | viability [6, 13] [%] | viability [6, 14] [%] | viability increase [7] | viability [8] | viability [9] | inhibition [10] | RAM network inhibition [11] | growth inhibition [12] |
| --- | --- | --- | --- | --- | --- | --- | --- | --- | --- | --- | --- | --- | --- | --- |
| CCCC(CCC)C(=O)OC1C[C@H]2CC[C@@H](C1)[N+]2(C)C (some centres undefined) | 112 | 95.5% (inactive) | 112% (inactive) | 108% (inactive) | 94% (inactive) | 9.01% (inactive) | 85 | 94 | – | – | – | – | – | – |
| OC(CCN1CCCCC1)(c1ccccc1)C1CCCCC1 (centres undefined) | 69.5 | 99.5% (inactive) | 69.5% (inactive) | 84.9% (inactive) | 92.2% (inactive) | -0.69% (inactive) | 92.9 | 92.2 | – | – | – | – | – | – |
| O=C(CSCc1ccco1)Nc1cc(C(F)(F)F)ccc1N1CCOCC1 | – | – | – | – | – | – | – | – | -5.7% (inactive) | 63.4% (inactive) | 79.1% (inactive) | 1.91% (inactive) | 4.46% (inactive) | – |
| CC(C)(C)NC[C@H](O)COc1nsnc1N1CCOCC1 | 112 | 110% (inactive) | 112% (inactive) | 99.8% (inactive) | 106% (inactive) | 2.23% (inactive) | 104 | 106 | – | – | – | – | – | – |
| Nc1ccc2[nH]ncc2c1 | 80.5 | 106% (inactive) | 80.5% (inactive) | 84.1% (inactive) | 100% (inactive) | -6.96% (inactive) | 107 | 100 | – | – | – | – | – | – |
| CS(=O)(=O)Nc1ccc([N+](=O)[O-])cc1Oc1ccccc1 | 118 | 103% (inactive) | 118% (inactive) | 106% (inactive) | 108% (inactive) | 10.3% (inactive) | 97.6 | 108 | – | – | – | – | – | – |
| Nc1ccc(S(=O)(=O)NC(=O)c2ccccc2)cc1 | 104 | 100% (inactive) | 104% (inactive) | 90% (inactive) | 98.5% (inactive) | 6.16% (inactive) | 92.4 | 98.5 | – | – | – | – | – | – |
| CC(Sc1nc2ccccc2s1)C(=O)N1CCOCC1 (centres undefined) | – | – | – | – | – | – | – | – | -3.03% (inactive) | 95.9% (inactive) | – | 1.84% (inactive) | 6.03% (inactive) | 2.68% (inactive) |
| Cc1cccc(C)c1NC(=O)C1CCCCN1C (centres undefined) | 108 | 101% (inactive) | 108% (inactive) | 104% (inactive) | 99.7% (inactive) | 12% (inactive) | 87.7 | 99.7 | – | – | – | – | – | – |
| CC(C)(S)[C@@H](N)C(=O)O | 102 | 93% (inactive) | 102% (inactive) | 106% (inactive) | 110% (inactive) | 15.4% (inactive) | 94.3 | 110 | – | – | – | – | – | – |
| CCN(CC)CCNC(=O)c1ccc(N)cc1 | 97.5 | 136% (inactive) | 97.5% (inactive) | 99.2% (inactive) | 88.1% (inactive) | -10.7% (inactive) | 98.8 | 88.1 | – | – | – | – | – | – |
| COC(=O)CSCc1nc2ccccc2[nH]c1=O | – | – | – | – | – | – | – | – | -2.15% (inactive) | 101% (inactive) | 94.8% (inactive) | 0.08% (inactive) | 1.09% (inactive) | – |
| OCCOCCN1CCN(C(c2ccccc2)c2ccc(Cl)cc2)CC1 (centres undefined) | 79 | 80% (inactive) | 79% (inactive) | 90.1% (inactive) | 98.3% (inactive) | 9.31% (inactive) | 89 | 98.3 | – | – | – | – | – | – |
| OCCN(CCO)c1nc(N2CCCCC2)c2nc(N(CCO)CCO)nc(N3CCCCC3)c2n1 | 117 | 94.5% (inactive) | 117% (inactive) | 79.6% (inactive) | – | – | – | – | – | – | – | – | – | – |
| CCOC(=O)[C@H](CCc1ccccc1)N[C@@H](C)C(=O)N1CCC[C@H]1C(=O)O | 116 | 100% (inactive) | 116% (inactive) | 103% (inactive) | 88.6% (inactive) | -8.79% (inactive) | 97.4 | 88.6 | – | – | – | – | – | – |
| COc1ccc(C2CNC(=O)C2)cc1OC1CCCC1 (centres undefined) | 115 | 121% (inactive) | 115% (inactive) | 114% (inactive) | 109% (inactive) | 18.8% (inactive) | 90.6 | 109 | – | – | – | – | – | – |
| NS(=O)(=O)c1cc2c(cc1Cl)NC(C1C[C@H]3C=C[C@@H]1C3)NS2(=O)=O (some centres undefined) | 110 | 130% (inactive) | 110% (inactive) | 88.3% (inactive) | 92.7% (inactive) | -10.8% (inactive) | 104 | 92.7 | – | – | – | – | – | – |
| COc1ccc(-c2coc3cc(O)cc(O)c3c2=O)cc1 | 118 | 99% (inactive) | 118% (inactive) | 84.2% (inactive) | 68.8% (inactive) | -27% (inactive) | 95.8 | 68.8 | – | – | – | – | – | – |
| NS(=O)(=O)c1cc2c(cc1C(F)(F)F)NC(Cc1ccccc1)NS2(=O)=O (centres undefined) | 106 | 114% (inactive) | 106% (inactive) | 83.9% (inactive) | 88.9% (inactive) | -5.48% (inactive) | 94.3 | 88.9 | – | – | – | – | – | – |
